This is an account of results in the supplement of paper PMC10105736.

Experiment in all cases: MAPPIT interaction score (arbitrary units); higher = stronger binary interaction signal, active = hit call of the paper
One experiment has as its target Nup153. The following applies: MAPPIT configuration: N-N; pair source set: DPIM.
For the next experiment, the target named is Pen. Particulars: MAPPIT configuration: N-N; pair source set: Lit-BM-16.
The target of another experiment is PCID2. Particulars: MAPPIT configuration: N-N; pair source set: Lit-BS-16.
The next experiment has as its target Or49b. The following applies: MAPPIT configuration: N-N; pair source set: DPIM.
The next experiment has as its target Su(var)2-10. The following applies: MAPPIT configuration: N-N; pair source set: DPIM.
The target of a further experiment is PAN3. Particulars: pair source set: RRS.
Another experiment has as its target Nup50. Particulars: MAPPIT configuration: N-N; pair source set: DPIM.
Another experiment deals with Nnk. The following applies: MAPPIT configuration: N-N; pair source set: Curagen_high_conf.

Values without a mark were called inactive.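 The calls were made as follows: active = MAPPIT score above the 99th percentile of random reference set scores in the same batch; inactive = at or below it.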
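Also: HEK293T cells with Epo stimulation, STAT-responsive firefly luciferase reporter, fold induction versus unstimulated cells divided by the larger fold induction of two negative controls lacking either bait or prey.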

B1: Nup50 (protein)
chain: MAGKRQATSNLNHENWDLEEEPEERGTFRTATEEELKTRVIKKARRKIAGGSSAAEEDGAEEKTAEPKSVFSGFSGFGKPAASPAAGSPFSFLANVTAPATTSSSEPKKSAFSFGFSSSSSSADRPVSTSICGTASTSSTAPSPLPAKESTSTVDGAKPTTSIFGNISAAKKESSEAKTSSSSTSLTSTMETSEYRESVADLNRSVIKFLQDQMGKSPYCILTPVFKNYDEHLKDLQDEESARTNSTKSKTAQARSQEPVAKVSRASSPPKAATTFTFGKPSAPIGASVSPLAKKPNCTITSGGTTTTTATPLVSFGSTASFTAPVPSSSSIFSLTAKPTGEAKSDDTPKSSIFSFGAKDTTTKKDEPNFSAPKTNGFSFGLKSNNDDKPSTSLFAGFGKAPGGAGDGAKGFSFTNSATPFSLGNIHPPAAAAAPAEEEKEEDTPPKVEFKQVVEDDAIYSKRCKVFIKKDKDFGDRGVGTLYLKPVKDSEKIQLLVRADTNLGNILVNLILSKGIPCQRMGKNNVLMVCVPTPEDSKATSLLLRVKTGDEADDLLEKIKEHIK
Turning to B1, the MAPPIT interaction score with Nup153 is 0.802; with Pen, 3.66 (active).

B2: Fs(2)Ket (protein)
chain: MTSDIAMQLIAILEKTVSPDKNELLSAKNFLEQAAASNLPEFLKALSEILVNTANSAVARMAAGLQLKNHLTSKDEKVSQQYQDRWHQFPSEIRELIKNNILAALGTENTRPSCAAQCVAYVAVIELPINRWPMLIQTLVNKVVSEGSSEMHRESALEAIGYICQDIRFGVMENQSNDVLTAIIHGMRKVEPSNHVRLAATTALHNSLEFTKSNFEKDMERNFIMEVVCEATQCQDSQICVAALQCLVKIMTLYYQYMEPYMAQALFPITLAAMKSDNDAVALQGIEFWSNVCDEEIDLAIESQEATDQGRAPQRVSKHYARGALQFLTPVLVEKLTKQDECDDEDTWSPAKAASVCLMVLATCCEDEIVPHVLPFIKENIESPNWRFRDAAVMTFGSVLNGLETNTLKPLVEQAMPTLIRLMYDSSVIVRDTIAWTFGRICDIIPEAAINETYLQTLLECFVKSLKSEPRVAANVCWAFIGLSDAAWEAAVTNDGETPETYALSPYFEYIITQLLETTDRSDGAQANLRCAAYQALMDMIKNSPLDCYLVVQRTTLVILERLNQVMQMETQINNHSDRHQFNDLQSLLCATLQSVLRKVHEQDAPQISDAIMTALLTMFNSSAGKSGVVQEEAFLAVSTLVELLGAQFAKYMPAFKDFLVMGLKNFQEYQVCCAAVGLTGDIFRALKDLMVPYSNEIMTVLINNLTEPTIHRTVKPQVLSAFGDIALSIGNHFLPYLSMVLDMLRVASNLQTDANNFDMNEYINELRESILEAYTGIIQGLKGVDQTAHTDVMHMEPHLMHIISFIKRIAQEGDVSDSMLASAAGFIGDLCTSFGPRLYPLLDDAIITQFLAEGKRSKAQRTKMLCTWAVKEIKKINTQVITQ
Take B2: in the experiment with PCID2, the MAPPIT interaction score was 0.0886.

B3: Atx2 (protein)
chain: MNNNSKRKTRPTGGGASGGISRYNSNDNSLRPTNNKAGAGGGNGGAAVRPSAQGVYNNTFFMHSATALVGSVVEVRLRSGNIYEGVFRTFSGNFDIALELPACIKSKNLPEEGKVPKHIIFPADTVVTIVAKDFDSQYATAGAFQTDGAISDKCNGARPDEKELEPWDSGANGDIDIELDSAANGWDPNEMFRKNENTFGVTSTFDDSLASYTVPLDKGDSLEFKEAEAKAEKLAAEIENNPTCRDRLDLENGDEEALFAAVERPSTEQDQRGDRGDRERNDRDREREERDRDRDRDRGNKPRGAGDFQLRETMSSDRYITKQTRSITGPQLSHVGMSSQGSGRDRDTRGDGSMMMQSGGGSGQGGSTQSTAALMLAGGLKGVGPAPSANASADSSSKYSGGSMVKRKTVPQGGKVMRNNVPTGGSNVSVSQGGNGNSVGQNKGGYQPSMGMPSQYSYQGNSQIMHGSSQYRNQSHMGGANKLNGDSNANTNKPLPQRQMRQYQGSQSNSSLNYGGEPQSLGKPVHGSHGGHPGQNSNSPPLQTAGPQQQQQQQQQQQQQQQQQQPPQQQQHQNIQPQGQNTQPARQVRTRDNQMQELRQFGQDFQLAPSNTSPPQQQQQQQQQQQQHQVQQQQQRALQQSASPPQQQQQQQQQQQHVVLHQVPQTHLHQAALSQPHYVPQQQPQQAPLPQQQHVPHHMQQKAQQQQLVETQHQHVQKQHQSQPQVQQPPPQLLQDPSQQPLPIYHTMPPPQTSPVVVTSPVLLEQPPPQPMPVVQQQQTQQLATPKPEVSPAPPSSNTTTPTGIASTPTAGVIASAGSEKTTPAAPTPTSNSATVPTGTAATAGGATGTTPVVKKHVLNPSAKPFTPRGPSTPNPSRPHTPQTPVPMTNIYTTTGGHVPPAANQPIYVMQPQHPFPPQTHPQAGQPPRLRRSNYPPMAASQMHVSASAATGQPLITAGPIPQFIQYGHAPHQQQFQSHTYAPMQMRVYPDQPQQLQFMTQTPQSTTPSPGQPHQQFHPPPQPSPAGGGPQPAFTPPTQAATYQLMCVHPQSLLANHYFPPPTPQHPQQNQQQYQIVMQQHQPQ
Regarding B3, the MAPPIT interaction score was -0.465 in the experiment with Or49b and 0.0668 with Su(var)2-10.

B4: Dsp1 (protein)
chain: MEHFHQIQQTIQHYQQQLAAQQQQQVQQQQLQQHQVVVQQNQQQAHQNSSNTTAGVGTQQLFTYKMASSFPNPATTMAQVVATSNAAGTTGYDYRLNMAQAAAAAAVPGSQWWYSAANQGQVDANTAAQLQHQQQQQQQQQQQQQQQHQQQQQMQQQQQQQNVINSASPMSRVKADAKPRGRMTAYAYFVQTCREEHKKKHPDETVIFAEFSRKCAERWKTMVDKEKKRFHEMAEKDKQRYEAEMQNYVPPKGAVVGRGKKRKQIKDPNAPKRSLSAFFWFCNDERNKVKALNPEFGVGDIAKELGRKWSDVDPEVKQKYESMAERDKARYEREMTEYKTSGKIAMSAPSMQASMQAQAQKAALLAAAAQQQHQQLEEQHDDDDGDGDDDENQ
B4: the MAPPIT interaction score with PAN3 (MAPPIT configuration: N-C) was 0.573; with PAN3 (MAPPIT configuration: N-N), 0.707.

B5: Nubp2 (protein)
chain: MLDKVKNVIVVLSGKGGVGKSTVSTQLSLALRKNGFKVGLLDIDLCGPSVPYLLGLEGRDIFQCDDGWVPVYTDESQTLAVMSIGFLLKNREDPVIWRGPKKTMMIRQFLTDVRWDELDYLIIDTPPGTSDEHITVMECLKEVGCHGAIIVTTPQEVALDDVRKEITFCKKTGINILGIVENMSGFVCPHCTSCTNIFSSNGGVSLATYAQVPHLGTLPIDPRVGILAGTTTSVLDELPDSTTAEVLTHIVEKLKTMLVS
As to B5, in the experiment with Nup50, the MAPPIT interaction score is -0.182.

B6: mei-S332 (protein)
chain: MGSKVEQQYKLLNAELMDQVQKQRLEIGEYRKRVISLEREIMDIREEHVLQNHRQRMENISIVRSLMLSLNVDSDSLAVRQEPAPAAQINRPSGPRRSSREICKDMRRTCALARTTRPISPRRSSSVTSTVSSTSRRSSAEVQSEVVTTRIPEDRRANKPTPPPRRPAELVFDEDDSDDDFDEAVSPVEETQTEQNEENNRLFSIIEENGSEGESTDSSSSCEAIYCDTTFESSPPNAQVTVTPSGRALREVDTNIPVAVSLSRGKETGKGSWLAISVAVEDSPQEPSIQCPRLAVTRPSQSSGIFPDVNGLTPRRSLFNGIGKMAGSTSTPKSFLVEEMPSIRTRSRTAANKKSENTDMSSSFCNNSARPSRSCRPTSLVEPSLKNKLRNGSKGKAKAKK
Regarding B6, the MAPPIT interaction score in the experiment with Nnk was -0.26.
